Test [1] can be described thus: antimalarial activity against Dd2 strain (AID 2302;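 active = growth inhibition above 50% at the single 2 µM test dose, taken to imply half-maximal potency below 2 µM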;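 note: 0% = DMSO untreated growth and 100% = chloroquine plus artemisinin killed control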). The following applies: P. falciparum Dd2 in RBCs, LDH growth readout, 72 h; at 2 µM; hits give high values.
The target of test [2] is L-lactate dehydrogenase (Plasmodium falciparum (isolate CDC / Honduras)) (UniProt Q27743). The test is described as follows: PfLDH activity inhibition – cell lysate, 3D7 strain, counter-screen for P. falciparum growth inhibition project (AID 2304).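 Note: 0% = vehicle and 100% = reference inhibitor.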 The following applies: P. falciparum 3D7 crude extract, LDH APAD/NBT absorbance; at 2 µM; hits give high values. (Counterscreens check selectivity or assay interference.)
Chain of L-lactate dehydrogenase (Plasmodium falciparum (isolate CDC / Honduras)) (Q27743 whole entry, looked up): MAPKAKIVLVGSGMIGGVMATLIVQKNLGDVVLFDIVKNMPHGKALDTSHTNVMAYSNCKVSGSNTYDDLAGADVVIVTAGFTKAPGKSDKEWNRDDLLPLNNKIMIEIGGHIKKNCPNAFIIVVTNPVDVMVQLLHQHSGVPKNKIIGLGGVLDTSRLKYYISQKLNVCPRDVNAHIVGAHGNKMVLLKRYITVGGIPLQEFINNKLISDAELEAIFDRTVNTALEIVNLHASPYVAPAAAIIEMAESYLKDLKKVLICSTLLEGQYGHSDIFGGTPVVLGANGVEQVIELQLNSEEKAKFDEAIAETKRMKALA

Test [3] is described as follows: inhibition of 3D7 malaria parasite growth – strain 3D7 (AID 2306).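 Note: 0% = DMSO wells and 100% = chloroquine plus artemisinin control wells.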 The note with it: P. falciparum 3D7 erythrocytic growth, LDH absorbance, 72 h; at 2 µM; hits give high values.
Test [4] has as its target Calcium-dependent protein kinase 1 (Plasmodium falciparum (isolate 3D7)) (UniProt P62344). The test is described as follows: PfCDPK1 kinase inhibitors, biochemical, TCAMS library (AID 1159585; cut-off not given, nearly all actives have IC50 up to about 0.98 µM;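 note: inhibitors leave more ATP so luminescence rises with inhibition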). The following applies: recombinant PfCDPK1, Kinase-Glo ATP depletion luminescence. (Kinase-Glo measures the ATP left after a reaction by luminescence.)
For test [5], the target named is Plasmodium falciparum protein kinase 6 (PK6, PF3D7_1337100) (UniProt Q8IDW1). The test is described as follows: PfPK6 kinase inhibitors, biochemical, TCAMS library (AID 1159586). The note with it: recombinant PfPK6, Kinase-Glo ATP depletion luminescence.
Chain of Plasmodium falciparum protein kinase 6 (PK6, PF3D7_1337100) (Q8IDW1 1-305): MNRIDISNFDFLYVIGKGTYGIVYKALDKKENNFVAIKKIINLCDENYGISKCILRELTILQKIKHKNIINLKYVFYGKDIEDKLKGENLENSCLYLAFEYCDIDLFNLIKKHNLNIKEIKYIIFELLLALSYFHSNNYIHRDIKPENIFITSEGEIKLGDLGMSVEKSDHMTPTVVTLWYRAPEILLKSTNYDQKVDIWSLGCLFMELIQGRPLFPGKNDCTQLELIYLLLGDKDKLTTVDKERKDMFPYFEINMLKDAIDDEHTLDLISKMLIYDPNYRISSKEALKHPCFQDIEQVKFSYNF
Test [6] concerns the target Protein kinase 7 (PK7), Plasmodium falciparum 3D7 (PF3D7_0213400) (UniProt Q7YTF7). Put plainly: inhibition of Plasmodium PK7 catalytic activity – biochemical, TCAMS antimalarial set, Kinase-Glo luminescence (AID 1159587). The following applies: recombinant PfPK7, Kinase-Glo ATP depletion luminescence.
Test [7] deals with Calcium-dependent protein kinase 4 (Plasmodium falciparum (isolate 3D7)) (UniProt Q8IBS5). The test is described as follows: PfCDPK4 kinase inhibitors, biochemical, TCAMS library (AID 1159588; cut-off not given, nearly all actives have IC50 up to about 0.91 µM). The following applies: recombinant PfCDPK4, Kinase-Glo ATP depletion luminescence.
Chain of Calcium-dependent protein kinase 4 (Plasmodium falciparum (isolate 3D7)) (Q8IBS5 whole entry, looked up): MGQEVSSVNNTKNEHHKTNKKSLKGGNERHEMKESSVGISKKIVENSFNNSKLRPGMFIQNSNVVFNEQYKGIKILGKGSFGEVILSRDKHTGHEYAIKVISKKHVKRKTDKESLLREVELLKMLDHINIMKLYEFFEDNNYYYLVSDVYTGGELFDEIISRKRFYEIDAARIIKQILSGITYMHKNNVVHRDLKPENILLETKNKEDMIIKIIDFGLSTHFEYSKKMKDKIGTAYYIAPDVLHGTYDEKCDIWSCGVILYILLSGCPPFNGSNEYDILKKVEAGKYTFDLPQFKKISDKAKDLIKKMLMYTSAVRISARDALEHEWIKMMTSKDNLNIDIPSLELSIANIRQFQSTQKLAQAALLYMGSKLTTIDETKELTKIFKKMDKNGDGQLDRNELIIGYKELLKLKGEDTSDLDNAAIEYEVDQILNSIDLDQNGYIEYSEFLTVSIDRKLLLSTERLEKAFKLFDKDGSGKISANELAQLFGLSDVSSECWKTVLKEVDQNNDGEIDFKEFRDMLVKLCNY
The nature of test [8]: human hepatoma cell viability loss – ATP luminescence, cytotoxicity control for P. falciparum antimalarial project, primary screen (AID 2303;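 active = inhibition above 50%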;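 note: 0% = DMSO wells and 100% = digitonin-killed cells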). The following applies: HepG2 viability, 24-48 h, at 10 µM, hits give high values.

A number with no mark means an inactive call. For some of these results: Results with a measured potency or affinity are listed apart. The source made the active and inactive calls. Unless noted, the rule behind the calls is not given here.

By inhibition is commonly meant the relative decrease from the control value, in per cent.

Chain of Protein kinase 7 (PK7), Plasmodium falciparum 3D7 (PF3D7_0213400) (Q7YTF7 1-343): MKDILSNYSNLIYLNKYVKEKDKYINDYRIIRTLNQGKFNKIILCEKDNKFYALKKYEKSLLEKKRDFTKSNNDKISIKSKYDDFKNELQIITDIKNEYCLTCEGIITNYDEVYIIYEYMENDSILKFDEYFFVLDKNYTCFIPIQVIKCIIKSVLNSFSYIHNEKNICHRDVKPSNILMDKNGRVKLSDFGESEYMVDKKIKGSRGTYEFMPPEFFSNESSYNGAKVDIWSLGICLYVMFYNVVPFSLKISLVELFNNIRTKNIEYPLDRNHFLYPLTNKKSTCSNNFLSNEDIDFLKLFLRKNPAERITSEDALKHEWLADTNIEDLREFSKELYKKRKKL
Chain of Calcium-dependent protein kinase 1 (Plasmodium falciparum (isolate 3D7)) (P62344 whole entry, looked up): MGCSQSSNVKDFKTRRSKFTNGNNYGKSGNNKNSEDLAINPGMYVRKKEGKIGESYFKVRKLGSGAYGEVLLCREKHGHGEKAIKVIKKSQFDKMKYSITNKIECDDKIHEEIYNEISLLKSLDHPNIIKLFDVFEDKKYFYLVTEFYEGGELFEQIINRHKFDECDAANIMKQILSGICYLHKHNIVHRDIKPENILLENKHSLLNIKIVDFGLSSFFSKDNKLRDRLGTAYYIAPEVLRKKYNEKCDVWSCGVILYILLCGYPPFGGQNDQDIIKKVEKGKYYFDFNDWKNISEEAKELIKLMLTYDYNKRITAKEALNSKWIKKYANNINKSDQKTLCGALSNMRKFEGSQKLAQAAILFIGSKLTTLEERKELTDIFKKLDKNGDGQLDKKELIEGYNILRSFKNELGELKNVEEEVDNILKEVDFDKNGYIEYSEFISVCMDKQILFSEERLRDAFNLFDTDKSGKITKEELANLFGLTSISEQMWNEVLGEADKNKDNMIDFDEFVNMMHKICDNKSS

In the case of `CCCCN(CCCC)Cc1cc(N(C)c2ccc([N+](=O)[O-])cn2)ccc1O`, the growth inhibition in test [1] and in test [3] was 98% (active) each time. Besides, in test [2], the inhibition is 7%. In addition, the result in test [4], in test [5], in test [6] and in test [7] was inactive.

On to `CCC(C(C)C)n1ccc2c3c(N)nc(N)nc3ccc21` (stereo not drawn), for which the growth inhibition in test [1] and in test [3] was 95% (active) each time. In test [2], the inhibition is 3%. The result in test [4], in test [5], in test [6] and in test [7] was inactive.

On to `CCCCC#Cc1cnc2nc(N)[nH]c(=O)c2n1`, for which the growth inhibition in test [1] is 2%; in test [3] it was 89% (active). In addition, the inhibition in test [2] was 0%. In addition, the result in test [4], in test [5], in test [6] and in test [7] was inactive.

Regarding `CCOC(=O)c1c(-c2ccccc2)c(C(=O)OCC)n2ccccc12`, the figures for the growth inhibition in test [1] and in test [3] were 70% (active) and 93% (active), respectively. In test [2], the inhibition was -1%. The outcome in test [4], in test [5], in test [6] and in test [7] was inactive.

Consider `CN1CCC(N2CCN(C(=O)c3cccc(-c4cccc(-c5nc6ccccc6[nH]5)c4)c3)CC2)CC1`, for which the inhibition is 10% in test [8] and 3% in test [2]. The growth inhibition in test [3] is 100% (active). The result in test [4], in test [5], in test [6] and in test [7] was inactive.

Take `N=C(N)c1nc2ccccc2s1`: the inhibition is 1% in test [8] and -1% in test [2]. Further, the growth inhibition in test [3] was 87% (active). The outcome in test [4], in test [5], in test [6] and in test [7] was inactive.

Take `Cc1cc(OCCCN2CCC(NC(=O)c3ccc(Br)cc3)C2)c2ccccc2n1` (stereo not drawn): the inhibition in test [8] is 13%; in test [2], -3%. Further, in test [3], the growth inhibition was 85% (active). Further, the outcome in test [4], in test [5], in test [6] and in test [7] was inactive.

`CCN(Cc1cccc2ccccc12)c1ccc2nc(N)nc(N)c2c1`: the growth inhibition in test [1] and in test [3] was 100% (active) each time. The inhibition in test [2] is 3%. Further, the result in test [4], in test [5], in test [6] and in test [7] was inactive.

`CC(C)(C)OC(=O)N[C@@H](CS(=O)(=O)CCN=C(N)COCc1ccccc1)C(=O)OC(C)(C)C`: the growth inhibition in test [1] is 76% (active); in test [3], 88% (active). Besides, in test [2], the inhibition was 4%. The result in test [4], in test [5], in test [6] and in test [7] was inactive.

With `Cc1[nH]c(C)c(-c2ccc(Oc3cccc(OC(F)(F)F)c3)cc2)c(=O)c1Cl`, the growth inhibition in test [1] and in test [3] was 97% (active) in each case. For the same compound, the inhibition in test [2] is -1%. For the same compound, the result in test [4], in test [5], in test [6] and in test [7] was inactive.

In the case of `COc1ccc(N=C(N)Nc2ccccc2)nc1Cc1ccccc1`, the inhibition in test [8] was 17%; in test [2], -6%. Also, in test [3], the growth inhibition was 81% (active). In addition, the result in test [4], in test [5], in test [6] and in test [7] was inactive.

`COc1ccc(Cc2c(Cl)nc3nc(N)nc(N)c3c2C)cc1`: the growth inhibition is 3% in test [1] and 94% (active) in test [3]. In addition, in test [2], the inhibition was 6%. Besides, the outcome in test [4], in test [5], in test [6] and in test [7] was inactive.

Take `CC(=O)Nc1ccc(CN2CCc3ccc(NS(=O)(=O)c4ccc(-c5cccc(C(F)(F)F)c5)cc4)cc3CC2)s1`: the inhibition in test [8] is 23%; in test [2], 0%. Besides, the growth inhibition in test [3] is 82% (active). In addition, the result in test [4], in test [5], in test [6] and in test [7] was inactive.

As to `CCCCCCn1ccc2c3c(N)nc(N)nc3ccc21`, the growth inhibition in test [1] is 91% (active); in test [3], 99% (active). For the same compound, in test [2], the inhibition was 0%. Further, the result in test [4], in test [5], in test [6] and in test [7] was inactive.

Regarding `O=C(Nc1cccc(-c2nn3ccccc3c2-c2ccnc(Nc3cccc(F)c3)n2)c1)C1CCCCC1`, the inhibition was 44% in test [8] and 3% in test [2]. Further, the growth inhibition in test [3] was 85% (active). Also, the outcome in test [4], in test [5], in test [6] and in test [7] was inactive.

For `Nc1nc(N)c2c(ccc3[nH]c(-c4ccccc4Cl)nc32)n1`, the growth inhibition in test [1] and in test [3] was 101% (active) throughout. For the same compound, the inhibition in test [2] is -1%. The outcome in test [4], in test [5], in test [6] and in test [7] was inactive.

Regarding `Nc1nc2ccc(CNc3ccc(C(=O)N[C@@H](CCC(=O)O)C(=O)O)cc3)cc2c(=O)[nH]1`, the inhibition in test [8] was 2%; in test [2], 3%. Also, in test [3], the growth inhibition is 96% (active). The result in test [4], in test [5], in test [6] and in test [7] was inactive.

Regarding `CN(C)Cc1ccc(CNC2CCN(Cc3ccccc3Cl)CC2)cc1`, the inhibition was 23% in test [8] and -3% in test [2]. The growth inhibition in test [3] was 82% (active). The result in test [4], in test [5], in test [6] and in test [7] was inactive.

Take `Nc1[nH]c2ccccc2c(=O)c1-c1nc2ccccc2s1`: the inhibition in test [8] was 16%; in test [2], -6%. The growth inhibition in test [3] is 97% (active). Moreover, the result in test [4], in test [5], in test [6] and in test [7] was inactive.
